About 7,900 targets were measured; listed, in parts, are those with a hit and a random draw of the rest. About 0.6% of all pairs of compound and target were hits. Values without a mark were called inactive.
Key:
Experiment in all cases: log2 fold change, soluble protein after heating vs DMSO (PISA); higher = thermal stabilisation; K562 cells, 10 uM, 30 min; active = over 0.2 and 3.5 SD of the protein, either way, in both replicates (recomputed)
[1] = compound: COC1=CC=C(C=C1)CN2C=CC3=C2C=C(C=C3)C(=O)NO
In short: (§1)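 Thermal stability values are relative to control samples and come from duplicates. They are expressed as log2 fold changes. For measurement, K562 cells (2×10^6 cells/mL) received 10 μM compound for 30 min, and aliquots were heated for 3 min over 48°C-58°C, pooled, and extracted at 4°C in PBS with 0.5% NP-40. Soluble protein, the supernatant after 21,000xg for 90 min, was quantified by TMTpro 16plex LC-MS/MS with equalised channel sums.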

filanesib = compound: CON(C)C(=O)N1N=C(c2cc(F)ccc2F)S[C@@]1(CCCN)c1ccccc1 [filanesib]
In short: as §1

zotarolimus = compound: CO[C@H]1C[C@@H]2CC[C@@H](C)[C@@](O)(O2)C(=O)C(=O)N2CCCC[C@H]2C(=O)O[C@H]([C@H](C)C[C@@H]2CC[C@H](n3cnnn3)[C@H](OC)C2)CC(=O)[C@H](C)/C=C(\C)[C@@H](O)[C@@H](OC)C(=O)[C@H](C)C[C@H](C)/C=C/C=C/C=C/1C [zotarolimus]
In short: as §1

idasanutlin = compound: COc1cc(C(=O)O)ccc1NC(=O)[C@@H]1N[C@@H](CC(C)(C)C)[C@](C#N)(c2ccc(Cl)cc2F)[C@H]1c1cccc(Cl)c1F [idasanutlin]
In short: as §1

alisertib = compound: COc1cc(Nc2ncc3c(n2)-c2ccc(Cl)cc2C(c2c(F)cccc2OC)=NC3)ccc1C(=O)O [alisertib]
In short: as §1

[2] = compound: COc1cc2nc(-c3cc(F)ccc3O)nc(N[C@@H]3CNC[C@H]3C(C)(C)O)c2cc1OC
In short: as §1

gefitinib = compound: COc1cc2ncnc(Nc3ccc(F)c(Cl)c3)c2cc1OCCCN1CCOCC1 [gefitinib]
In short: as §1

[3] = compound: COc1cccc2cc(-c3nc([C@H]4CC[C@H](C(=O)O)CC4)n4ncnc(N)c34)[nH]c12
In short: as §1

lapatinib = compound: CS(=O)(=O)CCNCc1ccc(-c2ccc3ncnc(Nc4ccc(OCc5cccc(F)c5)c(Cl)c4)c3c2)o1 [lapatinib]
In short: as §1

pictilisib = compound: CS(=O)(=O)N1CCN(Cc2cc3nc(-c4cccc5[nH]ncc45)nc(N4CCOCC4)c3s2)CC1 [pictilisib]
In short: as §1

ILRUN (UniProt Q9H6K1)
log2 fold change [1]: -0.051
log2 fold change (filanesib): -0.016
log2 fold change (zotarolimus): 0.042
log2 fold change (idasanutlin): -0.101
log2 fold change (alisertib): -0.03
log2 fold change [2]: -0.002
log2 fold change (gefitinib): 0.048
log2 fold change [3]: 0.09
log2 fold change (lapatinib): 0.08

LMNA (UniProt P02545)
log2 fold change [1]: -0.093
log2 fold change (filanesib): 0.088
log2 fold change (zotarolimus): 0.018
log2 fold change (idasanutlin): 0.093
log2 fold change (alisertib): 0.096
log2 fold change [2]: -0.112
log2 fold change (gefitinib): -0.014
log2 fold change [3]: 0
log2 fold change (lapatinib): 0.028
log2 fold change (pictilisib): 0.008

KHDC4 (UniProt Q7Z7F0)
log2 fold change [1]: 0.14
log2 fold change (filanesib): -0.025
log2 fold change (zotarolimus): 0.035
log2 fold change (idasanutlin): -0.043
log2 fold change (alisertib): -0.003
log2 fold change [2]: 0.025
log2 fold change (gefitinib): 0.015
log2 fold change [3]: -0.026
log2 fold change (lapatinib): -0.025
log2 fold change (pictilisib): -0.028

LTO1 (UniProt Q8WV07)
UniProt Q8WV07, sequence (Q8WV07 whole entry, looked up): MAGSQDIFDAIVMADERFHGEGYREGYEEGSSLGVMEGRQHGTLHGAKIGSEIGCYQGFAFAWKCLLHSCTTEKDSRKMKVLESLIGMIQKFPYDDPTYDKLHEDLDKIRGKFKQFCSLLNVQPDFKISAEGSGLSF
log2 fold change [1]: -0.06
log2 fold change (filanesib): -0.06
log2 fold change (zotarolimus): 0.062
log2 fold change (idasanutlin): -0.093
log2 fold change (alisertib): 0.118
log2 fold change [2]: 0.036
log2 fold change (gefitinib): 0.017
log2 fold change [3]: -0.001
log2 fold change (lapatinib): -0.016
log2 fold change (pictilisib): 0.038

KIF1B isoform 4 (UniProt O60333)
log2 fold change [1]: 0.008
log2 fold change (filanesib): -0.128
log2 fold change (zotarolimus): 0.024
log2 fold change (idasanutlin): -0.006
log2 fold change (alisertib): -0.044
log2 fold change [2]: -0.014
log2 fold change (gefitinib): -0.004
log2 fold change [3]: -0.04
log2 fold change (lapatinib): 0.013
log2 fold change (pictilisib): 0.037

MAML1 (UniProt Q92585)
log2 fold change [1]: -0.065
log2 fold change (filanesib): 0.152
log2 fold change (zotarolimus): -0.065

KTN1 (UniProt Q86UP2)
log2 fold change [1]: 0.023
log2 fold change (filanesib): 0.146
log2 fold change (zotarolimus): 0.034
log2 fold change (idasanutlin): 0.004
log2 fold change (alisertib): 0.032
log2 fold change [2]: -0.001
log2 fold change (gefitinib): -0.08
log2 fold change [3]: -0.116
log2 fold change (lapatinib): -0.038
log2 fold change (pictilisib): -0.086

KPNA6 (UniProt O60684)
log2 fold change [1]: 0.193
log2 fold change (filanesib): 0.115
log2 fold change (zotarolimus): 0.169
log2 fold change (idasanutlin): -0.031
log2 fold change (alisertib): -0.01
log2 fold change [2]: 0.056
log2 fold change (gefitinib): 0.048
log2 fold change [3]: -0.066
log2 fold change (lapatinib): -0.018
log2 fold change (pictilisib): -0.017

LPGAT1 (UniProt Q92604)
log2 fold change [1]: 0.124
log2 fold change (filanesib): -0.021
log2 fold change (zotarolimus): 0.001
log2 fold change (idasanutlin): -0.098
log2 fold change (alisertib): 0.032
log2 fold change [2]: -0.082
log2 fold change (gefitinib): -0.059
log2 fold change [3]: 0.12
log2 fold change (lapatinib): 0.15

MED8 isoform 2 (UniProt Q96G25)
log2 fold change [1]: -0.11
log2 fold change (filanesib): 0.033
log2 fold change (zotarolimus): -0.004
log2 fold change (idasanutlin): 0.095
log2 fold change (alisertib): -0.088
log2 fold change [2]: -0.154
log2 fold change (gefitinib): -0.034
log2 fold change [3]: -0.041
log2 fold change (lapatinib): 0.058

ITM2B (UniProt Q9Y287)
UniProt Q9Y287, sequence (Q9Y287 whole entry, looked up): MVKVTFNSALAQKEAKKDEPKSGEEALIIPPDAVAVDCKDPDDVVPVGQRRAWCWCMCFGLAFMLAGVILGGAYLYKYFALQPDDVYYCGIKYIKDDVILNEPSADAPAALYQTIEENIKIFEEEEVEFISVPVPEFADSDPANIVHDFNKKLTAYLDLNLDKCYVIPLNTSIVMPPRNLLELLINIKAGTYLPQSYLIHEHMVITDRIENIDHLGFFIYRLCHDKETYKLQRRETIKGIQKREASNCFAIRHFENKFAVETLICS
log2 fold change [1]: -0.109
log2 fold change (filanesib): 0.092
log2 fold change (zotarolimus): -0.042
log2 fold change (idasanutlin): -0.03
log2 fold change (alisertib): 0.083
log2 fold change [2]: -0.037
log2 fold change (gefitinib): -0.047
log2 fold change [3]: 0.138
log2 fold change (lapatinib): -0.116

MCCC2 (UniProt Q9HCC0)
UniProt Q9HCC0, sequence (Q9HCC0 whole entry, looked up): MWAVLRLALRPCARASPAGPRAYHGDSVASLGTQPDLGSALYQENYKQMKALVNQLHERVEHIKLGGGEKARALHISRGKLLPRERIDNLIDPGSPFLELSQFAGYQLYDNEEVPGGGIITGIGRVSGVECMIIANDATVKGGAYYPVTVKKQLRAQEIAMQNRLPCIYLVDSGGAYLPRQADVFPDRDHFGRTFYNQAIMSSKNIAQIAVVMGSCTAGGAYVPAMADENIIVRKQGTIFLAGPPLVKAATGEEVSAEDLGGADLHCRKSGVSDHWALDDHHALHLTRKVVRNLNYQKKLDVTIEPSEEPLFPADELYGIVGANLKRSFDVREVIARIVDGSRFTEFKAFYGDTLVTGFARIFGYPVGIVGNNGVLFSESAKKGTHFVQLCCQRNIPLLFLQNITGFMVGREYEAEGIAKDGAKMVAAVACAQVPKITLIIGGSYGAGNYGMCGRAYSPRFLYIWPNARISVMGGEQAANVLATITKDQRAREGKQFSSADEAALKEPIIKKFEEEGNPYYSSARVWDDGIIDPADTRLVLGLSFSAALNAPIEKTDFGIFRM
log2 fold change [1]: 0.137
log2 fold change (filanesib): -0.07
log2 fold change (zotarolimus): 0
log2 fold change (idasanutlin): -0.033
log2 fold change (alisertib): -0.057
log2 fold change [2]: -0.022
log2 fold change (gefitinib): 0.006
log2 fold change [3]: 0.083
log2 fold change (lapatinib): 0.001
log2 fold change (pictilisib): -0.031

MIEN1 (UniProt Q9BRT3)
log2 fold change [1]: -0.084
log2 fold change (filanesib): 0.085
log2 fold change (zotarolimus): 0.015
log2 fold change (idasanutlin): -0.009
log2 fold change (alisertib): 0.034
log2 fold change [2]: 0.061
log2 fold change (gefitinib): 0.027
log2 fold change [3]: 0.001
log2 fold change (lapatinib): -0.016
log2 fold change (pictilisib): 0.001

KDM3B (UniProt Q7LBC6)
log2 fold change [1]: 0.01
log2 fold change (filanesib): 0.001
log2 fold change (zotarolimus): 0.033
log2 fold change (idasanutlin): -0.026
log2 fold change (alisertib): 0.021
log2 fold change [2]: 0.065
log2 fold change (gefitinib): 0.008
log2 fold change [3]: -0.029
log2 fold change (lapatinib): -0.014
log2 fold change (pictilisib): 0.012

MAPK14 isoform 2 (UniProt Q16539)
log2 fold change [1]: 0
log2 fold change (filanesib): 0.016
log2 fold change (zotarolimus): -0.033
log2 fold change (idasanutlin): -0.018
log2 fold change (alisertib): -0.058
log2 fold change [2]: -0.005
log2 fold change (gefitinib): 0.811
log2 fold change [3]: 0.319
log2 fold change (lapatinib): -0.034
log2 fold change (pictilisib): -0.114

MIA2 (UniProt Q96PC5)
UniProt Q96PC5, sequence (Q96PC5 whole entry, looked up): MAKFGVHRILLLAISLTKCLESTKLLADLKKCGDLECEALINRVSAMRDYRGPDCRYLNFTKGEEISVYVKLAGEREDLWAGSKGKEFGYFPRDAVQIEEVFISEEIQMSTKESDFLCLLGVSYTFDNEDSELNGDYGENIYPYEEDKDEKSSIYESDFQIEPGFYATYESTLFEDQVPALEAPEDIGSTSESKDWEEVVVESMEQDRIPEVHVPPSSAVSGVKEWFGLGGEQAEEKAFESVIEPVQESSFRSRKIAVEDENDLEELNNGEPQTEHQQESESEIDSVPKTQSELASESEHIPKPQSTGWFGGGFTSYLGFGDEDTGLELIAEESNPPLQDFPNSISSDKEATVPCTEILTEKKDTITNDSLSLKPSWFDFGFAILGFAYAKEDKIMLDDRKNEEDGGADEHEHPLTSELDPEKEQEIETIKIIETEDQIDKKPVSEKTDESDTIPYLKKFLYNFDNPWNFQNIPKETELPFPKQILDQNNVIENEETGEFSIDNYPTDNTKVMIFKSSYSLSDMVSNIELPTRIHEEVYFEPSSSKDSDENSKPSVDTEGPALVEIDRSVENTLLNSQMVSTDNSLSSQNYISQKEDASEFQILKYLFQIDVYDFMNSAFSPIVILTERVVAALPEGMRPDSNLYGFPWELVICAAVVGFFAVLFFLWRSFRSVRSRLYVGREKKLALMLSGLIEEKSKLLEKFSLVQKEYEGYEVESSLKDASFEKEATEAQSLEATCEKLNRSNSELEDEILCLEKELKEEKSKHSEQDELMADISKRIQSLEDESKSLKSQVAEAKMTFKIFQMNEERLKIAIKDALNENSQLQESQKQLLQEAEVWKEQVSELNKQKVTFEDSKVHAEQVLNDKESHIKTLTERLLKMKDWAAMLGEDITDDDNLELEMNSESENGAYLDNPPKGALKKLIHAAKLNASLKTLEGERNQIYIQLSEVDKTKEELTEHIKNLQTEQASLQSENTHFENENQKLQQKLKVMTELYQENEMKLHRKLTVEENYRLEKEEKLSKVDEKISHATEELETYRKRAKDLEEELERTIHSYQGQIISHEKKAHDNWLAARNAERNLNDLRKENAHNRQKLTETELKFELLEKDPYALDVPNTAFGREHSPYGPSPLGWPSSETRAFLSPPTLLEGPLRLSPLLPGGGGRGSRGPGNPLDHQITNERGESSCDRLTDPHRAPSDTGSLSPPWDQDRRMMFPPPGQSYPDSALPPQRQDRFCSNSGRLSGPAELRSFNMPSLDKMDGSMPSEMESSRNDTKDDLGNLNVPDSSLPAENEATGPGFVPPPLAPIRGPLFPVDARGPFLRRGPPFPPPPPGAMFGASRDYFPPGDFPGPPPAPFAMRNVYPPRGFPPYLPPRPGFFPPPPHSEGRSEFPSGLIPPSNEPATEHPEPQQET
log2 fold change [1]: -0.017
log2 fold change (filanesib): 0.121
log2 fold change (zotarolimus): 0.037
log2 fold change (idasanutlin): -0.017
log2 fold change (alisertib): 0.069
log2 fold change [2]: 0.027
log2 fold change (gefitinib): 0.034
log2 fold change [3]: -0.109
log2 fold change (lapatinib): 0.029
log2 fold change (pictilisib): -0.019

MAGEA9 (UniProt P43362)
log2 fold change [1]: -0.246
log2 fold change (filanesib): 0.003
log2 fold change (zotarolimus): 0.015
log2 fold change (idasanutlin): 0.087
log2 fold change (alisertib): 0.057
log2 fold change [2]: 0.024
log2 fold change (gefitinib): 0.034
log2 fold change [3]: 0.033
log2 fold change (lapatinib): -0.018
log2 fold change (pictilisib): -0.018

LUZP1 (UniProt Q86V48)
log2 fold change [1]: -0.08
log2 fold change (filanesib): 0.552 (active)
log2 fold change (zotarolimus): -0.059
log2 fold change (idasanutlin): 0.03
log2 fold change (alisertib): -0.081
log2 fold change [2]: -0.036
log2 fold change (gefitinib): 0.051
log2 fold change [3]: -0.117
log2 fold change (lapatinib): 0.041
log2 fold change (pictilisib): 0.07

MAP4 (UniProt E7EVA0)
log2 fold change [1]: -0.027
log2 fold change (filanesib): 0.216
log2 fold change (zotarolimus): -0.1
log2 fold change (idasanutlin): 0.023
log2 fold change (alisertib): -0.094
log2 fold change [2]: -0.134
log2 fold change (gefitinib): 0.109
log2 fold change [3]: -0.024
log2 fold change (lapatinib): 0.186
log2 fold change (pictilisib): 0.019

IGF2R (UniProt P11717)
UniProt P11717, sequence (P11717 whole entry, looked up): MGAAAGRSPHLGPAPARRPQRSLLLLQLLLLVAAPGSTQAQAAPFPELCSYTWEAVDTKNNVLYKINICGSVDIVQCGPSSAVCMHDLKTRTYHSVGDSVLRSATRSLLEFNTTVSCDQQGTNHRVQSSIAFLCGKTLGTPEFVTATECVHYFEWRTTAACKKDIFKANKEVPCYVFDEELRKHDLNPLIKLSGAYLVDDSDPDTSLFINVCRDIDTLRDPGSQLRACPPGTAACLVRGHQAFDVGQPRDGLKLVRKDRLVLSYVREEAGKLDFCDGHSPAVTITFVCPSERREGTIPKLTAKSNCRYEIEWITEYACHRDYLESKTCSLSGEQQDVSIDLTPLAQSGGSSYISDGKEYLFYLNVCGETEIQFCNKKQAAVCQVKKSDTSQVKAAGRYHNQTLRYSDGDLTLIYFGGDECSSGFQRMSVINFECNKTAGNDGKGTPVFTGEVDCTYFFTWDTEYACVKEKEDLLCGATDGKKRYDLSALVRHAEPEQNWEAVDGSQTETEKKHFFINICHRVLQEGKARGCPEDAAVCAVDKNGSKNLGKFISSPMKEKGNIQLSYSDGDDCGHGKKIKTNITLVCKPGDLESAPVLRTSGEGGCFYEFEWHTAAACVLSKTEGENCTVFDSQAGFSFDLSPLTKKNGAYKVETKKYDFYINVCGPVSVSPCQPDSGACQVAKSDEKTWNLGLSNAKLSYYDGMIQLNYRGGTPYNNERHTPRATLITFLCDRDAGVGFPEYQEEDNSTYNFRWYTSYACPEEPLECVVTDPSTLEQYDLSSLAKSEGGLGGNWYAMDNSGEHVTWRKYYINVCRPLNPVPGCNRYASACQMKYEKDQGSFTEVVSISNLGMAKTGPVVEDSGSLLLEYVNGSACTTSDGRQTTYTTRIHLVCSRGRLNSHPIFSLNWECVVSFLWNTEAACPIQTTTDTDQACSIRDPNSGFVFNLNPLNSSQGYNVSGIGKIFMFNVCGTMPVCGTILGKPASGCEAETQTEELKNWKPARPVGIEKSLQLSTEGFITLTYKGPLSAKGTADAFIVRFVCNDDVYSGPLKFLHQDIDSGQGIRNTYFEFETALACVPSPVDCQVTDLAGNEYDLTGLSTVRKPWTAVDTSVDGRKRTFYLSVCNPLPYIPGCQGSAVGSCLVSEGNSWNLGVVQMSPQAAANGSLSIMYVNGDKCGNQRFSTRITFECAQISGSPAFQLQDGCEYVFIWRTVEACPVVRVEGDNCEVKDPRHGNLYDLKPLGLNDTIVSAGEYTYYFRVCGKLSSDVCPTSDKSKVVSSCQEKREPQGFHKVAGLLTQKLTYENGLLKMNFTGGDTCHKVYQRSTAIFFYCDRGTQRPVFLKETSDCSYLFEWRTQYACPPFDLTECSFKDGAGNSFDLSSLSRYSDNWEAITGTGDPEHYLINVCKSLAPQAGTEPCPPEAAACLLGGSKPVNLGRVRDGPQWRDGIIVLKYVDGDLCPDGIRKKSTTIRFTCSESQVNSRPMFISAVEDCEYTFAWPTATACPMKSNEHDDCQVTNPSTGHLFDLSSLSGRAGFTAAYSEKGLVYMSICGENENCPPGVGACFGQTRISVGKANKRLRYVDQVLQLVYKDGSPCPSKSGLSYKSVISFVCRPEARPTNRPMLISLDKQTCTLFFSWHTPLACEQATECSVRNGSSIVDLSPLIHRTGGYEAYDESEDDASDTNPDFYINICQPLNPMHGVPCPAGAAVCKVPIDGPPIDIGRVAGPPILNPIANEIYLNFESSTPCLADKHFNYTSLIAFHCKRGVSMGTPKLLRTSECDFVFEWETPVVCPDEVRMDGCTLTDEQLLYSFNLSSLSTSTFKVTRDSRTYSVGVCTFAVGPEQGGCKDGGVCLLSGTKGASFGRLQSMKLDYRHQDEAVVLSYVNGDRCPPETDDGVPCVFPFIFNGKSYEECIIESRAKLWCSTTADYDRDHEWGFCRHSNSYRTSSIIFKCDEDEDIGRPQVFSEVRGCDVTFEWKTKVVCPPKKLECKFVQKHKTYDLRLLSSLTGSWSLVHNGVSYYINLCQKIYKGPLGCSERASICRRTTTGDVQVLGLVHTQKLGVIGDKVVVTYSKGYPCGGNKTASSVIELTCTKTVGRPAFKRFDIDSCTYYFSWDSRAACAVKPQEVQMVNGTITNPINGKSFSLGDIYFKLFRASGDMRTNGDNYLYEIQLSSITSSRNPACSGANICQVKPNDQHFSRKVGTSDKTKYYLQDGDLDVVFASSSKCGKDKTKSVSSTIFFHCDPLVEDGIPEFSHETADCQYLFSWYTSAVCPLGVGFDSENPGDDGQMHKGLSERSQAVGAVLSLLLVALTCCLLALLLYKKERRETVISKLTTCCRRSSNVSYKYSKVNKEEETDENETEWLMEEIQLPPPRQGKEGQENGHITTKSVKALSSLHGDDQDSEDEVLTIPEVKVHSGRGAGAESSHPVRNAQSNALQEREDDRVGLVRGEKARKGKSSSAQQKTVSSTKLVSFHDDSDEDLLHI
log2 fold change [1]: 0.041
log2 fold change (filanesib): 0.007
log2 fold change (zotarolimus): -0.014
log2 fold change (idasanutlin): -0.012
log2 fold change (alisertib): -0.058
log2 fold change [2]: -0.065
log2 fold change (gefitinib): -0.003
log2 fold change [3]: 0
log2 fold change (lapatinib): 0.015
log2 fold change (pictilisib): 0.002

METAP1D (UniProt Q6UB28)
log2 fold change [1]: 0.342 (active)
log2 fold change (filanesib): -0.097
log2 fold change (zotarolimus): 0.054
log2 fold change (idasanutlin): 0.079
log2 fold change (alisertib): -0.085
log2 fold change [2]: 0.021
log2 fold change (gefitinib): -0.029
log2 fold change [3]: -0.035
log2 fold change (lapatinib): -0.062

INTS7 (UniProt Q9NVH2)
log2 fold change [1]: 0.05
log2 fold change (filanesib): -0.022
log2 fold change (zotarolimus): -0.007
log2 fold change (idasanutlin): -0.052
log2 fold change (alisertib): -0.029
log2 fold change [2]: 0.05
log2 fold change (gefitinib): -0.052
log2 fold change [3]: -0.012
log2 fold change (lapatinib): -0.015
log2 fold change (pictilisib): 0.148

LDLRAP1 (UniProt Q5SW96)
log2 fold change [1]: 0.023

MAPK8 isoform 3 (UniProt P45983)
log2 fold change [1]: 0.025
log2 fold change (filanesib): 0.064
log2 fold change (zotarolimus): 0.018
log2 fold change (idasanutlin): -0.08
log2 fold change (alisertib): 0.007
log2 fold change [2]: 0.234
log2 fold change (gefitinib): -0.026
log2 fold change [3]: 0.035
log2 fold change (lapatinib): -0.045
log2 fold change (pictilisib): 0.287

IMMP1L (UniProt Q96LU5)
UniProt Q96LU5, sequence (Q96LU5 whole entry, looked up): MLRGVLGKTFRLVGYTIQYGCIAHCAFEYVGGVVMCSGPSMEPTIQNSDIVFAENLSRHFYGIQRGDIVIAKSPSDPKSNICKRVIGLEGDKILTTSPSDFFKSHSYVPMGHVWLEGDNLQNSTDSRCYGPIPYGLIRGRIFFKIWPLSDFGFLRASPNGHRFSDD
log2 fold change [1]: -0.041
log2 fold change (filanesib): -0.067
log2 fold change (zotarolimus): -0.034
log2 fold change (idasanutlin): -0.067
log2 fold change (alisertib): -0.252 (active)
log2 fold change [2]: 0.005
log2 fold change (gefitinib): -0.022
log2 fold change [3]: 0.016
log2 fold change (lapatinib): -0.062

MGST3 (UniProt O14880)
log2 fold change [1]: -0.021
log2 fold change (filanesib): -0.035
log2 fold change (zotarolimus): -0.005
log2 fold change (idasanutlin): 0.012
log2 fold change (alisertib): 0.008
log2 fold change [2]: 0.001
log2 fold change (gefitinib): 0.002
log2 fold change [3]: 0.018
log2 fold change (lapatinib): -0.009
log2 fold change (pictilisib): 0.004

MAP4 (UniProt P27816)
log2 fold change [1]: -0.002
log2 fold change (filanesib): 0.022
log2 fold change (zotarolimus): -0.029
log2 fold change (idasanutlin): 0.028
log2 fold change (alisertib): -0.034
log2 fold change [2]: -0.027
log2 fold change (gefitinib): -0.019
log2 fold change [3]: -0.003
log2 fold change (lapatinib): -0.002
log2 fold change (pictilisib): -0.078

MAGI1 (UniProt Q96QZ7)
log2 fold change [1]: -0.031
log2 fold change (filanesib): 0.053
log2 fold change (zotarolimus): -0.044
log2 fold change (idasanutlin): 0.084
log2 fold change (alisertib): -0.01
log2 fold change [2]: 0.005
log2 fold change (gefitinib): 0.042
log2 fold change [3]: -0.012
log2 fold change (lapatinib): 0.01
log2 fold change (pictilisib): 0.053

LEMD2 (UniProt Q8NC56)
log2 fold change [1]: -0.051
log2 fold change (filanesib): -0.211
log2 fold change (zotarolimus): 0
log2 fold change (idasanutlin): -0.008
log2 fold change (alisertib): 0.044
log2 fold change [2]: -0.271
log2 fold change (gefitinib): 0.061
log2 fold change [3]: 0.047
log2 fold change (lapatinib): 0.133
log2 fold change (pictilisib): -0.007

Reference: the supplement of paper PMC10849652
